PubChem BioAssay (NCI)
Values joined by “and” are separate entries in the source; they are usually repeats but may differ in a detail not shown here. Identical values can stand only once. The panel holds about 83,000 compounds, 20% with a hit somewhere; the sample as a whole holds those more often.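 96-well plates, one dose, 48 hours. Percent growth reported; active if below 10.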 Active and inactive are the calls of the source.

What follows are molecules tested on KM12 colon (assay: NCI-60 one-dose screen, 48 h (100 = growth as untreated, 0 = no growth, -100 = all killed)). Conditions: 10 µM unless noted.
Experimental: Growth inhibition of the KM12 human tumor cell line is measured as a screen for anti-cancer activity. Cells are grown in 96 well plates and exposed to the test compound for 48 hours. Compounds are tested at a single concentration, which is 10^-5 M for most compounds. The reported endpoint is percent growth (GI% or GIPRCNT), where numbers from 0 - 100% represent growth inhibition, and numbers from -100% - 0 represent cell death. For example, a value of 40 represents 60% growth inhibition. A value of 0 means no net growth occurred over the course of the experiment. A value of -40 indicates 40% of cells at the beginning of the experiment died by the end of the experiment. A value of -100 means all cells are dead at the end of the experiment.
NCI-60 Human Tumor Cell Lines Screen was performed using the standard one-dose NCI protocol, which is described in more detail at https://dtp.cancer.gov/discovery_development/nci-60/default.htm.
Compounds with GIPRCNT values below 10 were considered active. Activity score was based on GIPRCNT using the following formula: […]
Score is 0 for GIPRCNT values of 100 or above, 50 for GIPRCNT values of 0, and 100 for GIPRCNT values of -100.

SMILES	growth
CC(=O)OC[C@@]12Oc3c(cccc3-c3ccc(O)c4c3O[C@]3(COC(C)=O)C(=C4O)C(=O)C[C@H](C)[C@@H]3OC(C)=O)C(O)=C1C(=O)C[C@H](C)[C@@H]2OC(C)=O	8.74% (active)
CN1CCN(c2ccc(Nc3nc(NCCCNS(=O)(=O)c4cccc5ccccc45)c4sccc4n3)cc2)CC1	4.02% (active)
CC(=O)c1cc(C(=O)N2c3ccccc3Sc3ccccc32)n2c1ccc1ccccc12	44.6% (inactive)
COC(=O)c1ccc(NC2=C(Cl)C(=O)C(C)=C(C)C2=O)cc1	6.69% (active)
Cc1ncn(-c2ccc(/C=N/Nc3ccnc4cc(Cl)ccc34)cc2)c1C	-25.8% (active)
Cc1ccc(NC(=O)Nc2nc3ccc([N+](=O)[O-])cc3s2)cc1	-3.91% (active)
O=C(CCCCCCNC(=O)c1csc(Br)n1)NO	56.8% (inactive)
COC(=O)c1cccc(NC2=C(Cl)C(=O)c3nc(C)ccc3C2=O)c1	106% (inactive)
CN1CCN(Cc2ccc(NC(=O)c3cncc(C#Cc4cnc5ccc(OCCCS(C)(=O)=O)nn45)c3)cc2C(F)(F)F)CC1	-3.51% (active)
CN1CCN(CCNc2nc(-c3cccc(NS(=O)(=O)c4cccc5c(N(C)C)cccc45)c3)cs2)CC1	77.3% (inactive)
Cc1[nH]c(C(=O)Nc2ccccc2OCc2cccc(C(=O)NC3CCNC3)c2)c(Cl)c1Cl (stereo not given)	-1.67% (active)
COc1ccc(/C=N/NC(=O)c2c(N)nn(C)c2Nc2ccccc2)cc1	27.8% (inactive)
CNC(=O)Nc1ccc(Nc2cc(-c3ccc(-n4cccn4)cc3)[nH]n2)c(C)c1	101% (inactive)
C#CCn1cc(/C=N/Nc2nc(-c3ccc(Br)cc3)cs2)c2ccccc21	104% (inactive)
Cc1cc(C)cc(NC2=C(Cl)C(=O)c3nc(C)ccc3C2=O)c1	76.8% (inactive)
COc1ccc2c(c1)c(-c1nn3cc(-c4ccncc4)nc3s1)cn2C	83.3% (inactive)
O=C(CCCCCCN1CC(=O)N2[C@@H](c3cccs3)c3[nH]c4ccccc4c3C[C@H]2C1=O)NO	81.8% (inactive)
NC(N)=NS(=O)(=O)c1ccc(N=Nc2c(N)nn(-c3ccc([N+](=O)[O-])cc3[N+](=O)[O-])c2N)cc1	101% (inactive)
O=C(CSc1nc2ccccc2c(=O)n1-c1ccccc1)Nc1ccc(S(=O)(=O)Nc2nccs2)cc1	94.4% (inactive)
Cc1c(C(=O)/C=C/c2ccc(Cl)cc2)nnn1-c1ccc2oc(=O)ccc2c1	99.8% (inactive)

SMILES	growth
CC1CCN(CC(=O)Nn2c(COc3ccccc3)nc3ccccc3c2=O)CC1	45% (inactive)
CCN(CC)CCOc1ccc(C(=C(c2ccccc2)C2CCCC2)c2ccc(OCCN(CC)CC)cc2)cc1	-7.22% (active)
O=C1[C@@H]2Cc3c([nH]c4ccccc34)[C@H](c3ccc(Br)cc3)N2C(=O)CN1C1CCN(Cc2c(Cl)cccc2Cl)CC1	99.1% (inactive)
COc1ccc(/C=N\NC(=O)c2cnn(CC(O)c3ccccc3)c2N)cc1OCc1ccc(Cl)cc1 (stereo not given)	75% (inactive)
NS(=O)(=O)c1nnc(/N=C/c2c(O)[nH]c3ccccc23)s1	95.4% (inactive)
C#CCOc1ccc(-c2csc(NC(=O)C=C)n2)cc1NS(=O)(=O)c1cccc2c(N(C)C)cccc12	63.1% (inactive)
O=S(=O)(Oc1ccc(-c2cn3ccoc3n2)cc1)c1cccc(C(F)(F)F)c1	95.7% (inactive)
Cc1[nH]c(C(=O)Nc2ccc(S(=O)(=O)N3CCCCC3)cc2OCCOCCOCCOCCOCCOCCOCCOCCOCCOc2cc(S(=O)(=O)N3CCCCC3)ccc2NC(=O)c2[nH]c(C)c3c2CCCCC3=O)c2c1C(=O)CCCC2	29.1% (inactive)
C/C(=N\NC(=O)Nc1ccccc1)c1nnn(-c2ccc([N+](=O)[O-])cc2)c1C	101% (inactive)
N#Cc1c(-c2cccs2)c(C#N)c(=O)n(Cc2nc3ccccc3[nH]2)c1N	102% (inactive)
Cn1cc(-c2cc3ncnc(Nc4ccc(CC(=O)Nc5nc(C(C)(C)C)cs5)cc4)c3s2)cn1	13.2% (inactive)
C(=N\Nc1nc(N/N=C/c2ccc3c(c2)OCO3)nc(N2CCCCC2)n1)/c1ccc2c(c1)OCO2	86.2% (inactive)
O=C1Nc2ccccc2/C1=C/c1ccc(OCC(=O)c2ccccc2)cc1	99.9% (inactive)
COc1cc(-c2nc(-c3ccccc3)[nH]c2-c2ccnc(NCCCNS(=O)(=O)c3ccc(C(F)(F)F)cc3)n2)ccc1Cl	25% (inactive) and 32.5% (inactive)
Clc1cccc(/C=N/Nc2nc(N/N=C/c3cccc(Cl)c3)nc(N3CCCCC3)n2)c1	91.1% (inactive)
O=c1nc(Nc2ccc([N+](=O)[O-])cc2O)sc2ccccc12	23.9% (inactive)
Cc1nc(N)sc1-c1csc(Nc2ccc(C(F)(F)F)cc2)n1	10.4% (inactive)
N#Cc1cnc2ccc(-c3cnc4n[nH]nc4c3)cc2c1N1CCc2cc(F)c(Cl)cc21	17.4% (inactive)
CCCCc1nc2c(N)nc3ccccc3c2n1Cc1cccc(CN)c1	49.9% (inactive)
Clc1ccc2[nH]cc(-c3nn4cc(-c5ccncc5)nc4s3)c2c1	47.7% (inactive)
